Test results from PubChem BioAssay.

What follows are molecules tested against Torsin-1A-interacting protein 1 (Homo sapiens) (UniProt Q5JTV8) (assay: compound microarray binding of lysate hLAP1 – cell lysate, small-molecule microarray, COS7 lysate, 635/667 nm fluorescence, primary screen (AID 1116)). Conditions: 635 nm fluorescence, higher = more signal.
Torsin-1A-interacting protein 1 (Homo sapiens), sequence (Q5JTV8 whole entry, looked up): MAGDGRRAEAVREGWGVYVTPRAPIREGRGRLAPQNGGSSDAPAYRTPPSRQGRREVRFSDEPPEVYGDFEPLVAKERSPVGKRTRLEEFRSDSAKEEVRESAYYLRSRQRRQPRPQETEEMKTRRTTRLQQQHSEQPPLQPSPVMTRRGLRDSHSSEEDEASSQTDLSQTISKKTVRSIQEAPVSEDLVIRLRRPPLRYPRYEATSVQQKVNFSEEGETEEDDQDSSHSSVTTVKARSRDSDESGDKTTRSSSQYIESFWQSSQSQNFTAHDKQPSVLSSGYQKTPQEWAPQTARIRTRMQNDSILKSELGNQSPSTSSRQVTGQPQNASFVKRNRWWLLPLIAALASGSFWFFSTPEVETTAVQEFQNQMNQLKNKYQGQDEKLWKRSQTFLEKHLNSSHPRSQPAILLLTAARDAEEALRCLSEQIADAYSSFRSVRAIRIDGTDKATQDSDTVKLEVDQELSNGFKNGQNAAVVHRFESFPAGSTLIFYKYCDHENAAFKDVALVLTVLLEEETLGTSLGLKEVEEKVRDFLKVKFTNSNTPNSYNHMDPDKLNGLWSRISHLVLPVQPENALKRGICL
With `O=C(O)[C@@H]1[C@@H]2C(=O)N(c3ccccc3)C(=O)[C@@H]2C[C@@H]1Sc1ccccc1` the composite z-score was 0.351.
Work on `COCCOC(=O)N1C(=O)[C@@]2(c3cc(C#CCNC(N)=O)ccc31)[C@H](C(N)=O)[C@H]1C(=O)O[C@H](c3ccccc3)[C@H](c3ccccc3)N1[C@@H]2c1ccccc1OCCO` yielded a composite z-score of 1.26.
In the case of `COC(=O)[C@@]1(Cc2ccc(OC)cc2)[C@H]2c3cc(C(=O)N4CCCC4)n(CCO)c3C[C@H]2CN1C(=O)c1ccccc1`, the composite z-score is reported as 1.47.
In the case of `C[N+](C)(C)CCCCCCNC(=O)[C@@H]1C[C@@H]2C(=O)N3CCC[C@H]3C(=O)N2[C@@H]1c1ccc(O)cc1`, the composite z-score is reported as 0.531.
For `O=C1O[C@@H](c2ccccc2)[C@@H](c2ccccc2)N2[C@@H](c3ccc(O)cc3)[C@]3(C(=O)Nc4ccc(C#CCCO)cc43)[C@@H](C(=O)N3CCN(c4ncccn4)CC3)[C@H]12`, the composite z-score was 0.255.
In the case of `CC(C)c1ccc(NN2C(C(O)c3ccc(F)cc3)C=CC3C(=O)N(c4ccccc4)C(=O)C32)cc1` (centres undefined), the composite z-score is reported as 0.305.
In the case of `C[N+](C)(C)CCCC[C@@H]1NC(=O)[C@@H]2C[C@H](C(=O)NCCCCCCN)[C@H](c3cccc(OCCO)c3)N2C1=O`, the composite z-score is reported as 2.55.
In the case of `Cc1ccc(S[C@]2(C(=O)NCC(F)(F)F)CC(=O)N(Cc3cc(C(F)(F)F)cc(C(F)(F)F)c3)[C@@H]2c2ccc(CO)cc2I)cc1`, the composite z-score is reported as -0.152.
Molecule `C=C[C@H]1C(C(=O)OCC)=CC[C@@H](c2ccccc2)N1S(=O)(=O)c1ccc(C)cc1` has a composite z-score of 0.325.
Work on `CCCCN1CC=CC23O[C@@H]4/C=C\CCCOC(=O)C4[C@H]2C(=O)N(CCO)[C@@H]3C1=O` (some centres undefined) yielded a composite z-score of 0.0966.
`CCCCN1CC=CC23O[C@@H]4/C=C\CCC(C)OC(=O)C4[C@H]2C(=O)N(CCCO)[C@@H]3C1=O` (some centres undefined) showed a composite z-score of -0.318.
`O=C(NCc1ccc(F)cc1)[C@H]1C[C@H]2C(=O)NCC(=O)N2[C@H]1c1ccc(O)cc1` was tested, and the composite z-score was 0.605.
For `CCOC(=O)C[C@H]1[C@H](OC(=O)Cc2ccc3c(c2)OCO3)[C@@H](NC(=O)c2ccc3ccccc3n2)c2cc(OCCCO)ccc2N1C(=O)c1ccccc1`, the composite z-score was 0.49.
In the case of `COc1cc2c(cc1O)C(C1CC1)N(C)CC2` (centres undefined), the composite z-score is reported as -0.431.
`COC(=O)C1=CC(CCCO)=CC(c2cccs2)N(Cc2cccc(OC(F)(F)F)c2)C=C1C(=O)OC` (centres undefined) gave a composite z-score of 2.41.
Work on `COCCCNC(=O)[C@@]1(Sc2ccc(C)cc2)CC(=O)N(C2Cc3ccccc3C2)[C@@H]1c1ccc(CO)cc1` yielded a composite z-score of 0.423.
Work on `CN(C)c1ccc(C(O)C2C=CC3C(=O)NC(=O)C3N2Nc2ccccn2)cc1` (centres undefined) yielded a composite z-score of -0.269.
`COc1ccccc1CN1C(=O)c2ccccc2[C@](Cc2ccccc2I)(C(=O)O)[C@@H]1c1ccc(CO)cc1` gave a composite z-score of 0.152.
For `CC(C)N1CC=CC23O[C@@H]4C=CCCOC(=O)C4[C@H]2C(=O)N(CCCO)[C@@H]3C1=O` (some centres undefined), the composite z-score was 0.263.
With `COc1ccc(C(=O)Nc2ccc(CN3C(=O)[C@]4(O[C@H](CC(=O)N5Cc6ccccc6C[C@H]5CO)[C@@H]([Si](C)(C)c5ccc(OC)cc5)[C@@H]4C)c4ccccc43)cc2)cc1` the composite z-score was 0.795.
`Cn1cccc1C(O)C1C=CC2C(=O)N(c3ccccc3)C(=O)C2N1Nc1ccccc1` (centres undefined) showed a composite z-score of 1.31.
`CCOC(=O)C[C@H]1[C@H](OC(=O)c2cc3ccccc3oc2=O)[C@@H](NC(=O)CC(C)C)c2cc(OCCCO)ccc2N1C(=O)c1ccc2ccccc2n1` showed a composite z-score of 0.0785.
For `CC[C@@H]1C=C(C(=O)O)[C@H](c2ccccc2)N1S(=O)(=O)c1ccc(C)cc1`, the composite z-score was 0.599.
Work on `C=CC[C@@H](OC(=O)Nc1ccc(SC)cc1)c1ccc(O)c(F)c1` yielded a composite z-score of 0.958.

The molecules below were run against Alpha-bungarotoxin (Bungarus multicinctus) (UniProt P60615) (assay: compounds binding labelled alpha-BTX control protein – biochemical, small-molecule microarray, Alexa647 label, 635/667 nm fluorescence, artefact control for SMM control protein annotation, profiling panel (AID 1117)). Conditions: alpha-BTX-A647 binding fluorescence, higher = more signal.
Alpha-bungarotoxin (Bungarus multicinctus), sequence (P60615 whole entry, looked up): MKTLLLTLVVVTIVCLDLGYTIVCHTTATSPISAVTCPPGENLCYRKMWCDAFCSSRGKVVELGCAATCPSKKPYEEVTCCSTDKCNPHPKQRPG
Work on `C[C@@H]1NC(=O)[C@@H](Cc2ccccc2)NC(=O)[C@@]23C(=O)N[C@@H](Cc4ccccc4)C2[C@H](C)[C@@]2(C)O[C@H]2C3/C=C/C/C=C\CNC1=O` (some centres undefined) yielded a composite z-score of -0.537.
In the case of `COc1cccc(C)c1NC(=O)O[C@H]1[C@H](OC(=O)Nc2ccc3c(c2)OCO3)[C@@H](OC(=O)Nc2ccc3c(c2)OCO3)[C@@H](OC)O[C@@H]1CO`, the composite z-score is reported as 0.869.
For `C=C(COC)/C(=C/C[C@H](OC(=O)c1ccncc1)c1ccc(CO)o1)c1cnc2ccccc2c1`, the composite z-score was 1.91.
For `CC(C)=C1C(=O)C(c2ccccc2)=C2CN3C(=O)N(CCc4ccccc4)C(=O)[C@]3(Cc3ccc(C(F)(F)F)cc3)[C@H]21`, the composite z-score was 0.716.
Work on `CCCCNC(=O)c1ccc(C#CC(C)(C)C)c(OC(C)=O)c1` yielded a composite z-score of 0.608.
Molecule `C=CCC(OC(C)=O)[C@@H]1[C@@H](N(Cc2cccc3ccccc23)C(=O)Cc2ccc(OC)cc2)c2cc(OCCCO)ccc2N1C(=O)c1ccc(-c2ccccc2)cc1` (some centres undefined) has a composite z-score of 0.28.
`COc1cc(NN2C(C(O)c3ccc(N(C)C)cc3)C=CC3C(=O)N(c4ccccc4)C(=O)C32)cc(OC)c1OC` (centres undefined) gave a composite z-score of 0.738.
In the case of `CCCC[C@@H](O)C1=C(COC)C[C@H]2C(=O)N(C)C(=O)[C@H]2[C@H]1CO`, the composite z-score is reported as -0.165.
`CC1CC/C=C\[C@H]2OC34C=CCN(c5ccc6ccccc6c5)C(=O)[C@H]3N(CCCO)C(=O)[C@@H]4C2C(=O)O1` (some centres undefined) gave a composite z-score of -0.905.
`CC(C)C(CO)N1C(=O)[C@@H]2[C@H]3C(=O)OCC=C[C@H]3OC23C=CCN(c2ccc(Cl)cc2)C(=O)[C@@H]13` (some centres undefined) gave a composite z-score of -1.17.
With `CCCN1C(=O)[C@@]2(Cc3ccccc31)N=C(c1ccc(OCCCO)cc1)O[C@H]2c1ccccc1` the composite z-score was 1.17.
Molecule `O=C(O)[C@@H]1[C@@H]2C(=O)N(c3ccccc3)C(=O)[C@@H]2C[C@@H]1Sc1ccccc1` has a composite z-score of -0.909.
With `COCCOC(=O)N1C(=O)[C@@]2(c3cc(C#CCNC(N)=O)ccc31)[C@H](C(N)=O)[C@H]1C(=O)O[C@H](c3ccccc3)[C@H](c3ccccc3)N1[C@@H]2c1ccccc1OCCO` the composite z-score was 1.06.
In the case of `COC(=O)[C@@]1(Cc2ccc(OC)cc2)[C@H]2c3cc(C(=O)N4CCCC4)n(CCO)c3C[C@H]2CN1C(=O)c1ccccc1`, the composite z-score is reported as 0.365.
`C[N+](C)(C)CCCCCCNC(=O)[C@@H]1C[C@@H]2C(=O)N3CCC[C@H]3C(=O)N2[C@@H]1c1ccc(O)cc1` was tested, and the composite z-score was 0.341.
Work on `O=C1O[C@@H](c2ccccc2)[C@@H](c2ccccc2)N2[C@@H](c3ccc(O)cc3)[C@]3(C(=O)Nc4ccc(C#CCCO)cc43)[C@@H](C(=O)N3CCN(c4ncccn4)CC3)[C@H]12` yielded a composite z-score of 0.101.
`CC(C)c1ccc(NN2C(C(O)c3ccc(F)cc3)C=CC3C(=O)N(c4ccccc4)C(=O)C32)cc1` (centres undefined) showed a composite z-score of 1.39.
For `C[N+](C)(C)CCCC[C@@H]1NC(=O)[C@@H]2C[C@H](C(=O)NCCCCCCN)[C@H](c3cccc(OCCO)c3)N2C1=O`, the composite z-score was 1.9.
`Cc1ccc(S[C@]2(C(=O)NCC(F)(F)F)CC(=O)N(Cc3cc(C(F)(F)F)cc(C(F)(F)F)c3)[C@@H]2c2ccc(CO)cc2I)cc1` was tested, and the composite z-score was -0.379.
For `C=C[C@H]1C(C(=O)OCC)=CC[C@@H](c2ccccc2)N1S(=O)(=O)c1ccc(C)cc1`, the composite z-score was 0.621.
`CCCCN1CC=CC23O[C@@H]4/C=C\CCCOC(=O)C4[C@H]2C(=O)N(CCO)[C@@H]3C1=O` (some centres undefined) showed a composite z-score of -0.401.
Molecule `CCCCN1CC=CC23O[C@@H]4/C=C\CCC(C)OC(=O)C4[C@H]2C(=O)N(CCCO)[C@@H]3C1=O` (some centres undefined) has a composite z-score of -0.566.
For `O=C(NCc1ccc(F)cc1)[C@H]1C[C@H]2C(=O)NCC(=O)N2[C@H]1c1ccc(O)cc1`, the composite z-score was -0.144.
In the case of `CCOC(=O)C[C@H]1[C@H](OC(=O)Cc2ccc3c(c2)OCO3)[C@@H](NC(=O)c2ccc3ccccc3n2)c2cc(OCCCO)ccc2N1C(=O)c1ccccc1`, the composite z-score is reported as 0.611.
For `COc1cc2c(cc1O)C(C1CC1)N(C)CC2` (centres undefined), the composite z-score was -1.72.
`COC(=O)C1=CC(CCCO)=CC(c2cccs2)N(Cc2cccc(OC(F)(F)F)c2)C=C1C(=O)OC` (centres undefined) was tested, and the composite z-score was 1.02.
In the case of `COCCCNC(=O)[C@@]1(Sc2ccc(C)cc2)CC(=O)N(C2Cc3ccccc3C2)[C@@H]1c1ccc(CO)cc1`, the composite z-score is reported as -0.715.
`CN(C)c1ccc(C(O)C2C=CC3C(=O)NC(=O)C3N2Nc2ccccn2)cc1` (centres undefined) gave a composite z-score of 0.162.
`COc1ccccc1CN1C(=O)c2ccccc2[C@](Cc2ccccc2I)(C(=O)O)[C@@H]1c1ccc(CO)cc1` was tested, and the composite z-score was 1.21.
For `CC(C)N1CC=CC23O[C@@H]4C=CCCOC(=O)C4[C@H]2C(=O)N(CCCO)[C@@H]3C1=O` (some centres undefined), the composite z-score was -0.659.
Molecule `COc1ccc(C(=O)Nc2ccc(CN3C(=O)[C@]4(O[C@H](CC(=O)N5Cc6ccccc6C[C@H]5CO)[C@@H]([Si](C)(C)c5ccc(OC)cc5)[C@@H]4C)c4ccccc43)cc2)cc1` has a composite z-score of 1.31.
In the case of `Cn1cccc1C(O)C1C=CC2C(=O)N(c3ccccc3)C(=O)C2N1Nc1ccccc1` (centres undefined), the composite z-score is reported as 1.68.
`CCOC(=O)C[C@H]1[C@H](OC(=O)c2cc3ccccc3oc2=O)[C@@H](NC(=O)CC(C)C)c2cc(OCCCO)ccc2N1C(=O)c1ccc2ccccc2n1` was tested, and the composite z-score was 0.643.
`CC[C@@H]1C=C(C(=O)O)[C@H](c2ccccc2)N1S(=O)(=O)c1ccc(C)cc1` showed a composite z-score of 1.39.
Work on `C=CC[C@@H](OC(=O)Nc1ccc(SC)cc1)c1ccc(O)c(F)c1` yielded a composite z-score of 0.26.
